This is part of a sample that, as a whole, favours compounds with a hit. Of some 83,000 tested, about 20% had one in any assay.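 For each line, cells grew in 96-well plates with the test compound present at a single concentration for 48 hours.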 Values without a mark were called inactive. The source made the active and inactive calls. How the source made its calls: active means growth percent below 10; inactive means the rest.
system: MDA-MB-468 breast; experiment: NCI-60 one-dose screen, 48 h (100 = growth as untreated, 0 = no growth, -100 = all killed); settings: 10 µM unless noted

| SMILES | growth |
| --- | --- |
| COc1ccc(/C=C2/C(=O)Nc3cc(Cl)c(-c4csc(N)n4)cc32)cc1 | 0.87% (active) |
| COC(=O)c1ccc(C(=O)Nc2ccccc2N)cc1 | 44% |
| CS(=O)(=O)c1ccc(-c2nc3ccccn3c2C=Nc2ccc(Cl)cc2)cc1 | 98.1% |
| C#CCn1cnc2cnc(Nc3cccc(NC(=O)CCl)c3)nc21 | -17.3% [6.25 µM] (active) |
| Cc1nccc2c3ccc(OCc4cn(-c5ccc(Cl)cc5)nn4)cc3n(CC(C)C)c12 | -1.72% (active) |
| COc1ccc(-c2csc(NC(=O)c3cc(O)c(O)c(O)c3)n2)cc1 | 78.6% |
| O=C1/C(=C/c2ccc3c(c2)OCO3)SC(=S)N1C1c2ccccc2Oc2ccccc21 | 90.4% |
| O=C(/C=C/c1cccc2ccccc12)c1ccc(NC(=O)c2ccccc2CN2C(=O)c3ccccc3C2=O)cc1 | 51.3% |
| COc1cc2c3c(n(CCCNCC4CC4)c(=O)c2cc1OC)-c1cc2c(cc1C3=O)OCO2 | 41.4% |
| COc1ccc(/C=C/C(=O)c2nnn(-c3ccc(Br)cc3)c2C)cc1OC | 46.9% |
| Nc1ccc2c3c(cccc13)-c1ccccc1-2 | 88.6% |
| CC(=O)N1N=C(c2ccc(Cl)cc2)CC1c1sc(Cl)nc1Cl (stereo not given) | 74.9% |
| Cc1[nH]c2ccc(F)cc2c1CCNC(=O)C1CCN(C(=O)c2ccc(-c3ccccc3)cc2)CC1 | 48.5% |
| CC(=O)OCCOc1cc(Cl)c(Cl)cc1Cl | 93.9% |
| FC(F)(F)c1ccc(/C=N/Nc2nnc3n2N=C(c2ccc(Cl)cc2)CS3)cc1 | 74.3% |
| CCC(C)Nc1ccc(N)cc1 (stereo not given) | -30.9% (active) |
| CCCCn1c(Cc2ccc(OC)cc2)nc2cc(OC)c(OC)cc2c1=O | 46.7% |
| Cc1ccc(C(=O)N/N=C/c2cccc(Oc3ccccc3)c2)cn1 | 58.6% |
| Nc1ccn(C2O[C@H](CO)[C@@H](O)[C@H]2O)c(=O)n1 (stereo not given in full) | 96.8% |
| O=C(N=Nc1c(O)[nH]c2ccccc12)Nc1ccccc1Cl | 11.5% |

| SMILES | growth |
| --- | --- |
| CSc1nc(-c2ccc(F)cc2)c(C#N)c(N2CCOCC2)n1 | 87.3% |
| CCN(CC)CCSc1c2ccc(Cl)cc2nc2ccc(OC)cc12 | -17.5% (active) |
| CNCCCNc1nc2ccccc2c2c(=O)c3cc(OC)ccc3sc12 | 24.8% |
| Cc1cc(C)c(N2C(=O)CC(Sc3ccccc3N)C2=O)c(C)c1 (stereo not given) | 45.6% |
| COc1ccc(-c2nc(SCC(C)C)nc(Nc3ccc(C)cc3)c2C#N)cc1 | 71.1% |
| COc1cc(C2CC(=O)Nc3c2cnn3Cc2ccco2)cc2c1OCCO2 (stereo not given) | 73.8% |
| COc1cc(OCc2cccc(Br)c2C)cc(OC)c1C=O | 20.8% |
| COc1cc2c(cc1OC)C(=O)C(Br)CC2 (stereo not given) | 24.7% |
| COc1ccc(/C=C/C(=O)/C=C(/C=C/c2ccc(OC)c(OC)c2OC)OB(F)F)c(OC)c1OC | 39.1% |
| Cn1cc(-c2csc(-c3c[nH]c4ccc(Br)cc34)n2)c2cnccc21 | -70.5% (active) |
| C=C(C=O)[C@@H]1CC[C@]2(C)[C@H](CC=C3[C@H]4[C@@H](C)[C@H](C)CC[C@]4(C(=O)OC)CC[C@]32C)[C@@]1(C)CCC#N | -18.1% (active) |
| C#CCN(C)CCCOc1ccc(NC(=O)CCCCCCCCC(=O)NO)cc1Cl | 27.6% |
| Cn1c(COC(=O)NCCc2ccccn2)nc2c(N3CCOCC3)nc(Cl)nc21 | -51.1% (active) |
| COc1cc(CNC(=O)CCCCC[P+](c2ccccc2)(c2ccccc2)c2ccccc2)c(OC)c2c1OCO2 | 6.74% (active) |
| Nc1nc(N)c2c(n1)NC(c1cccc(Nc3ccnc4cc(C(F)(F)F)ccc34)c1)CC(c1ccc(F)cc1)=N2 (stereo not given) | 18% |
| O=P(OCCCl)(OCCCl)C(O)c1ccccc1Cl (stereo not given) | 109% |
| CN(C)c1ccc(/C=C/c2nccc3ccccc23)cc1 | -1.08% (active) |
| Nc1nc(N)c2c(n1)NC(c1ccc(F)cc1)CC(c1ccc(Nc3nc(NCCO)nc(Nc4ccc(Cl)cc4)n3)cc1)=N2 (stereo not given) | -68.5% (active) |
| O=C(CCCl)OCCOc1ccccc1 | 107% |
| N#Cc1c(-c2ccccc2)c(C#N)c2c(C#N)c(N)nn2c1N | 25.9% |
